Among all 340,000 compounds or so, about 200 (0.059%) were called active. What follows is part of a selection rich in actives, with near analogues and random picks from the rest. Unmarked numbers belong to inactive results. No stated cut-off is given here; in the data, active means inhibition above about 34%; inactive means the rest.

Drawing on PubChem BioAssay AID504411 (The Scripps Research Institute Molecular Screening Center, 2011), this text covers inhibition for 62 molecules.

Diacylglycerol lipase-beta (Homo sapiens), sequence (Q8NCG7 whole entry, looked up): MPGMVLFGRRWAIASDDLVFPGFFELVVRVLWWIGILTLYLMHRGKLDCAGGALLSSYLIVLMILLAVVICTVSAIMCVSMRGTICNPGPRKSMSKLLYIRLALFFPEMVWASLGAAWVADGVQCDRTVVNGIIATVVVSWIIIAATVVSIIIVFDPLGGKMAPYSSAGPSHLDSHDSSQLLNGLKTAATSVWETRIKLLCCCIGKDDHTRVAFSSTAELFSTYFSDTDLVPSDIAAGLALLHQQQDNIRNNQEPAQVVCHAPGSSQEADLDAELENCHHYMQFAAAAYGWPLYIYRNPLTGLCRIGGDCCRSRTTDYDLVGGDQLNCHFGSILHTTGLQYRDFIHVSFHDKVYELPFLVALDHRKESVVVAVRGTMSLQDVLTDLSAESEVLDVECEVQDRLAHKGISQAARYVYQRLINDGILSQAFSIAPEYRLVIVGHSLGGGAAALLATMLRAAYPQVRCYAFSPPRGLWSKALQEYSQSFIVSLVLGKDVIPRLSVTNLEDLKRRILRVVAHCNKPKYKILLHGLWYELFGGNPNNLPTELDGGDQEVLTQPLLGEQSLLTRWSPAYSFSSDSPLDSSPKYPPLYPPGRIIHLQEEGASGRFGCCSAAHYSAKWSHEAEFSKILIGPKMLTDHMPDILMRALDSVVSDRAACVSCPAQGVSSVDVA

This test concerns the target Diacylglycerol lipase-beta (Homo sapiens) (UniProt Q8NCG7). In words: DAGLB lipase inhibitors, primary screen, biochemical, fluorescence, HTS (AID 504411).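 Further: 0% = enzyme with vehicle and 100% = wells lacking enzyme.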 To be noted: HEK293T DAGLB membrane lysate, EnzChek fluorogenic substrate; at 5.17 µM; hits give high values.
`COc1cc(/C=C/C(=O)N2CCc3ccccc3C2)cc(OC)c1OC`: the inhibition is -1.38%.
Under `COc1cc(NC(=O)CCS(=O)(=O)c2ccc3c(c2)oc(=O)n3C)cc(OC)c1` stands -2.39%.
`Cc1cc(=O)n2nc(N3CCCC(C(=O)NCc4cccc(Cl)c4)C3)sc2n1` (configuration not stated): the inhibition was -0.02%.
The result for `CCc1c(C)sc(NC(=O)c2cccs2)c1C(N)=O` reads -1.07%; that for `CCC(Oc1ccccc1C)C(=O)Nc1ccc(S(=O)(=O)Nc2cc(C)on2)cc1` (configuration not stated), 2.56%.
Turning to `O=c1c2ccccc2nc2n1C(CSCc1cccc(C(F)(F)F)c1)CS2` (configuration not stated), the inhibition was -3.32%.
The result for `CN(c1ccccn1)c1ncnc2[nH]ncc12` reads 0.01%; that for `CC(=O)c1c(C)[nH]c(C(=O)CN2C(=O)NC(C)(C)C2=O)c1C`, 2.12%.
Under `OC(c1ccccc1)c1nccn1Cc1ccccc1` (configuration not stated) stands 0.02%; under `CCCNC(=O)CN(Cc1ccccc1F)S(=O)(=O)c1ccc(C)cc1`, 1.71%.
The result for `CC(=O)Nc1ccc(N2C(=O)C3C4CC(=O)C(c5ccccc54)C3C2=O)cc1` (configuration not stated) reads 2.73%; that for `Cc1ccc(/C=N/NC(=O)COc2ccccc2-c2ccccc2)cc1`, -8.44%.
`C/C(=N\OCC(=O)Nc1ccc(Br)cc1)c1cccs1`: the inhibition was -7.81%.
Under `Cn1c(-c2ccc(C(=O)c3ccccc3)s2)nc2ccccc21` stands -0.73%; under `COc1ccc(CN2CCN(Cc3cn(C)nc3-c3ccccc3)CC2CCO)c(C)c1C` (configuration not stated), -4.22%.
The result for `CCCCOc1ccc(NC(=O)[C@@H]2CCCN2C(=O)C2CCN(S(=O)(=O)c3ccc(C)cc3)CC2)cc1` reads -4.14%; that for `COc1ccc(C(=O)NCc2ccc(C)cc2)cc1S(=O)(=O)N1CCCC1`, -0.31%; that for `CCOc1ccccc1OCCCNCc1ccccc1`, -2.73%.
The result for `CCc1cc(C(=O)N(CC)CC(=O)Nc2c(F)cccc2F)sc1C` reads -0.43%.
For `CCOC(=O)CN(C(=O)COc1nc(-c2ccccc2)cc(C)c1C#N)c1ccc(F)cc1`, the inhibition was -4.62%.
Under `CN1CCC(=NNC(=O)CN(c2cccc(Cl)c2)S(C)(=O)=O)CC1` stands -3.34%; under `O=C(/C=C/c1ccc(Cl)cc1)NCCCn1ccnc1`, -2.05%; under `O=C(NNC(=O)c1ccccc1O)c1ccccc1O`, 3.19%.
The result for `COc1ccc(CCNC(=O)c2ccc(NC(=O)CC3SC(N4CCCCC4)=NC3=O)cc2)cc1OC` (configuration not stated) reads 2.1%; that for `COc1ccccc1NS(=O)(=O)N(C)C`, -1.14%.
With `CCCCn1c(N)c(N(CC(C)C)C(=O)C2CSC3(C)CCC(=O)N23)c(=O)[nH]c1=O` (configuration not stated), the inhibition was 0.2%.
The result for `CS(=O)(=O)N1CCCC(C(=O)Nc2ccccc2C(F)(F)F)C1` (configuration not stated) reads -1.81%.
The result for `CCc1c(C)sc(NC(=O)OC)c1C(=O)N1CCOCC1` reads -2.33%.
Under `CCN(CC(=O)NCc1cccs1)C(=O)c1cccc(S(=O)(=O)Nc2ccccc2OC)c1` stands 0.52%; under `CCOc1ncccc1C(=O)NNC(=O)c1cccc(S(=O)(=O)Nc2ccccc2OC)c1`, 1.16%; under `COc1ccc(S(=O)(=O)Nc2ccccc2C(=O)N2CCCC2)cc1C`, 0.86%.
Consider `COc1ccc(NC(=O)C[C@H]2C(=O)N(CCc3ccccc3)C[C@@H]2C)cc1`, for which the inhibition is -3.33%.
The result for `CC(NC(=O)c1ccccc1SCC(=O)N1CCCC1)c1ccccc1` (configuration not stated) reads 0.41%.
Under `O=C(N[C@@H]1C/C=C\C[C@@H](CC(=O)N(CCO)Cc2ccccc2)C(=O)N[C@H](Cc2ccccc2)COC1=O)OCC1c2ccccc2-c2ccccc21` stands -1.54%; under `Cc1nn(C)c(C)c1CN(C(=O)CCc1nnc(Cc2c[nH]c3ccccc23)o1)C(C)C`, 1.36%; under `CC(=O)Nc1ccc(NS(=O)(=O)c2cc(C)sc2C)cc1`, 2.41%.
Under `COc1cccc(/C=N/Nc2ccc(S(=O)(=O)Nc3ccccc3C(=O)O)cc2[N+](=O)[O-])c1O` stands 39.5% (active).
For the molecule `COCc1cc(C)n(CC(=O)NCC2CCCO2)c(=O)c1C#N` (configuration not stated), the inhibition is 0.87%.
The result for `CC1(C)OC(=O)C(=CNC(CO)C(=O)O)C(=O)O1` (configuration not stated) reads -0.76%; that for `Cc1oc2cc(Br)c(O)c(Br)c2c1C(=O)c1ccccc1`, -1.78%.
Under `Nc1ccccc1-c1nc2ccncc2[nH]1` stands 0.67%.
The result for `N#CC(Cc1cc2ccccc2n1S(=O)(=O)c1ccccc1)OCc1ccccc1` (configuration not stated) reads -8.05%; that for `CCOC(=O)C1=C(C)OC(N)=C(C#N)C1c1cncc(-c2ccc(F)cc2)c1` (configuration not stated), -3.22%; that for `CC(CC(=O)N1CCN(c2ccccc2)CC1)S(=O)(=O)c1ccc2c(c1)NC(=O)CS2` (configuration not stated), 1.53%.
`CC1Cc2ccccc2N1C(=O)c1cc2sccc2n1Cc1ccccc1` (configuration not stated): the inhibition was -8.28%.
As to `O=C(O)c1ccc(/C=N/NC(=S)NCc2ccccc2)cc1`, the inhibition is 3.11%.
For `CCCNC(=O)CCn1cc(-c2ccc(OC)cc2)nc1CCN`, the inhibition is -2.88%.
The result for `Cc1ccc(-c2cc(C(F)(F)F)n3ncc(C(=O)N4CCCCC4c4cccnc4)c3n2)cc1` (configuration not stated) reads 0.87%; that for `CC1CCN(S(=O)(=O)c2ccc3ncn(CC(=O)N(C)C4CCCCC4)c(=O)c3c2)CC1`, -3.62%; that for `c1ccc2c(c1)OCCOCCOCCO2`, 0.06%.
Under `O=C(Nc1nnc(CCN2CCCCC2)s1)c1cccc(Cl)c1` stands 0.09%; under `Cc1ccc(S(=O)(=O)N2[C@@H](c3ccc(Br)cc3)C(C(=O)O)=C[C@H]2CC2CCCC2)cc1`, 7.5%; under `COc1ccc(-c2nc(N)sc2C2(O)C(=O)Nc3c(Br)cc(F)cc32)cc1OC` (configuration not stated), -0.83%.
The result for `COC(=O)C(=Nc1ccccc1)/C(C(=O)C(=O)N(C)c1ccccc1)=C(\O)c1ccc(Cl)cc1` reads 4.54%.
For `O=C(NCc1ccc2c(c1)OCO2)C(=O)NCC1OCCN1S(=O)(=O)c1ccc(F)cc1` (configuration not stated), the inhibition is 1.47%.
For `NC(N)=NCCCc1cn(CC(=O)N2CCNCC2)nn1`, the inhibition was -3.67%.
In the case of `O=C1N(c2ccc(Cl)cc2)C(c2ccc(Cl)cc2)N2CCCN12` (configuration not stated), the inhibition was -1.46%.
The result for `CSC1=N/C(=C\C=C\c2cccs2)C(=O)S1` reads 6.62%; that for `O=C(CCCN=C1NS(=O)(=O)c2ccccc21)OCC(=O)c1ccc(F)c(F)c1`, 1.93%.
The result for `Cc1c(C(=O)NCC(c2ccco2)N2CCCC2)oc2ccc(Cl)cc12` (configuration not stated) reads -3.86%; that for `CCn1c(SCC(=O)N2CCCC2=O)nc2ccccc21`, -0.5%.
The result for `CN1CCC(N(C)C(=O)c2ccc(Cl)c(S(=O)(=O)Nc3ccc(Cl)cc3)c2)CC1` reads -0.08%.
